Assay [1] in a line: Identifying Small Molecule Inhibitors of Pancreatic Cancer Stem Cells (A2780, Spheroid) (AID 1259357; active = well fitted curve in the direction sought with a large enough effect; an effect the other way counts as inactive or inconclusive;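 also: spheroids pre-formed over 14 days in stem cell medium on hydrogel; potency is read from the fitted curve at half-maximal effect; compound exposure lasted 48 h before the ATP luminescence read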). Particulars: A2780 spheroid viability. The method, boiled down: (§1)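 Spheroids grown 14 days in stem cell media on nonadherent hydrogel before screening; cells attached 4 h, then compound exposure 48 h at 37C, 5% CO2. CellTiter-Glo luminescence normalized to DMSO (no inhibition) and no-cell wells (full inhibition).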

Assay [2] can be described thus: Identifying Small Molecule Inhibitors of Pancreatic Cancer Stem Cells (Panc1, Spheroid) (AID 1259359; active = well fitted curve in the direction sought with a large enough effect; an effect the other way counts as inactive or inconclusive;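 also: potency is read from the fitted curve at half-maximal effect; compound exposure lasted 48 h before reading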). The conditions noted are these: Panc1 spheroid cancer stem cell viability. The text has this:
Progenitor-like cancer cells, often referred to as cancer stem cells (CSC), are believed to be the drivers of therapeutic resistance and rapid recurrence. CSCs are postulated to reside in specific niches characterized by low oxygen tension, limited nutrient supply, and high redox load. Selectively targeting CSC, alone or in combination with cytotoxic agents, as a means to produce durable remissions is an appealing concept. Modeling these cells in in vitro setting is an important step in finding new therapies and/or targets. Multiple reports highlight that forcing cells in culture into 3-dimensionaly architectures (spheroids) re-establishes key progenitor-like transcriptional signatures. Pancreatic cancer is among the diseases with the most dismal outlook which is driven, largely, by recurance following front-line therapies. […]
Multicellular tumor spheroids from Panc1, MiaPaCa-2, and the primary low-passage tissue culture line SB.06 were seeded in stem cell media (SCM) in nonadherent 6-well plates coated with hydrogel (Corning Life Sciences, Chelmsford, Mass) and pancreatic spheres generated for 14 days before screening. […] Plates were incubated at room temperature for 10 minutes prior to reading the luminescence on the Viewlux (PerkinElmer). […]

A short description of assay [3]: Identifying Small Molecule Inhibitors of Pancreatic Cancer Stem Cells (SN12C, Spheroid) (AID 1259360; active = well fitted curve in the direction sought with a large enough effect; an effect the other way counts as inactive or inconclusive; also: potency is read from the fitted curve at half-maximal effect). Particulars: SN12C spheroid viability. The method, boiled down:
as §1

Assay [4] is described as follows: Identifying Small Molecule Inhibitors of Pancreatic Cancer Stem Cells (A278, Adherent) (AID 1259361; active = well fitted curve in the direction sought with a large enough effect; an effect the other way counts as inactive or inconclusive; also: nearly all actives have a fitted effect of over 35% in size). An outline of the steps:
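Viability is scored by CellTiter-Glo luminescence 48 h after dosing, expressed as percent activity against vehicle and no-cell references. Spheroid formats rely on cells cultured 14 days in stem cell media beforehand.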

Assay [5] can be described thus: Identifying Small Molecule Inhibitors of Pancreatic Cancer Stem Cells (Panc1, Adherent) (AID 1259362; active = well fitted curve in the direction sought with a large enough effect; an effect the other way counts as inactive or inconclusive; also: potency is read from the fitted curve at half-maximal effect). Particulars: viability. An outline of the steps:
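Pre-formed 14-day tumor spheroids or adherent cells dosed and incubated 48 h, 37C, 5% CO2. Viability assessed by CellTiter-Glo.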

Assay [6] can be described thus: Natriuretic polypeptide receptor (hNpr1) antagonism - Pilot counterscreen GloSensor control cell line (AID 1347045). The conditions noted are these: HEK293 cGMP GloSensor cells, SNP-stimulated luminescence, 20 min; series mostly up to 38.3 µM. An outline of the steps:
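This counterscreen uses HEK293 cells expressing the GIP/pGS-40F cGMP biosensor. Compound-treated cells are challenged with 50 uM sodium nitroprusside, and the luciferase signal is compared before and after stimulation.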
For orientation: The purpose of a counterscreen is to sort out artefacts and off-target activity.

A short description of assay [7]: P-glycoprotein substrates identified in KB-8-5-11 adenocarcinoma cell line, qHTS therapeutic library screen (AID 1346987; active = well fitted curve in the direction sought with a large enough effect; an effect the other way counts as inactive or inconclusive; also: nearly all actives have a fitted effect of over 65% in size; also: potency is read from the fitted curve at half-maximal effect). Particulars: KB-8-5-11 (P-gp overexpressing) viability, CellTiter-Glo, 72 h; series mostly up to 44.5 µM. An outline of the steps: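 P-gp-mediated resistance screen: KB-8-5-11 cells treated 72 h with compounds in dose-response. CellTiter-Glo viability.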
(In qHTS, concentration-response curves come from the screen itself.)

The target of assay [8] is Atrial natriuretic peptide receptor 2 (Homo sapiens) (UniProt P20594). The assay can be described thus: Natriuretic polypeptide receptor (hNpr2) antagonism - Pilot subtype selectivity assay (AID 1347050). The conditions noted are these: NPR2-expressing cells, cGMP antagonist-mode read-out; series mostly up to 38.3 µM. An outline of the steps: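 cGMP-sensor HEK293/hNpr2 cells; 2% GloSensor reagent 2 h RT; compounds 30 min; baseline luminescence read; 1 nM hNppC agonist 20 min RT; final luminescence read by CCD camera. Antagonism = reduced post-agonist signal.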

The structures appear in SMILES notation. Inconclusive results are not listed. Where a call stands in place of a potency, no number is given. Calls of active or inactive are those of the source. Unless noted, calls follow the shape of the full dose curve.

Atrial natriuretic peptide receptor 2 (Homo sapiens), sequence (P20594 whole entry, looked up): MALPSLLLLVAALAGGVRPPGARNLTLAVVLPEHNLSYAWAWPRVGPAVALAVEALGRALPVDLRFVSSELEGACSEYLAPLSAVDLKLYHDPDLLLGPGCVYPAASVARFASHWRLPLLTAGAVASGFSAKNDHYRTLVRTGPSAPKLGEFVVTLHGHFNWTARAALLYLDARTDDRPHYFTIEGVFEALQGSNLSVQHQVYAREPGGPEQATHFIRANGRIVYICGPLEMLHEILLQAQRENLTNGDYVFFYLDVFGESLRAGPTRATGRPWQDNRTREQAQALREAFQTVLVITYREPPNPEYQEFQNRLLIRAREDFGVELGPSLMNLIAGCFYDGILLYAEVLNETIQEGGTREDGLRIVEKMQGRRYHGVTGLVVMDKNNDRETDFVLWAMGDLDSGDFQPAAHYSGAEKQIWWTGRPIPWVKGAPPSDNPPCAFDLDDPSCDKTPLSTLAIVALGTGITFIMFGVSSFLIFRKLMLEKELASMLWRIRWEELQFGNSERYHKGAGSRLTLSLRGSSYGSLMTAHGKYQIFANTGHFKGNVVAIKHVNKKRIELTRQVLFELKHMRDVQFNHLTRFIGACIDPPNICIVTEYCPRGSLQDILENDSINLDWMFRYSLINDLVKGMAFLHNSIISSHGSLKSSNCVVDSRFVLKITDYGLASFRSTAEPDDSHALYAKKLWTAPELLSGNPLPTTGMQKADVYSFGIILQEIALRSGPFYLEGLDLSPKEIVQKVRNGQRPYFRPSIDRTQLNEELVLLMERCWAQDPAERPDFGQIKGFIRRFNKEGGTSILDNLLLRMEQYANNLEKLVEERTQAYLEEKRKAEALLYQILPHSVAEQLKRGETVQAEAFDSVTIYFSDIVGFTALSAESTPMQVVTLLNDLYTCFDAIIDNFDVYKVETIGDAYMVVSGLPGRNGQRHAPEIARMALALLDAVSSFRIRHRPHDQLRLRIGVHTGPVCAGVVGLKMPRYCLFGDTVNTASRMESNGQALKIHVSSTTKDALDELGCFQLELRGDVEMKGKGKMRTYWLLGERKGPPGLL

Turning to `Nc1ccn([C@@H]2O[C@H](CO)[C@@H](O)C2(F)F)c(=O)n1`, the figures for the Potency in assay [1] and in assay [2] were 0.481 µM (active) and 0.0171 µM (active), respectively.

As for `COc1cccc2c1C(=O)c1c(O)c3c(c(O)c1C2=O)C[C@@](O)(C(=O)CO)C[C@@H]3O[C@H]1C[C@H](N)[C@H](O)[C@H](C)O1`, the Potency was 5.9 µM (active) in assay [2] and 18.7 µM (active) in assay [3]. The IC50 (viability decrease) in assay [4] was 0.418 µM (active).

Take `COc1cc2c(cc1O)CC[C@@H]1[C@@H]2CC[C@]2(C)[C@@H](O)CC[C@@H]12`: the Potency was 5.9 µM (active) in assay [3] and 1.05 µM (active) in assay [5]. Further, the IC50 (viability decrease) in assay [4] was 0.935 µM (active). Also, the outcome in assay [6] was inactive.

In the case of `O=C(O)c1cc2cc(Cc3cccnc3)ccc2o1`, the Potency entry in assay [7] is “inactive”. The compound was called inactive in assay [6] and in assay [8].

Consider `CC1(C)O[C@@H]2[C@@H](CO[C@@]3(COS(N)(=O)=O)OC(C)(C)O[C@@H]23)O1`, for which, in assay [7], the Potency result is “inactive”.

As to `CC(C)COC(=O)OCN1C(=O)CN(CCN2CC(=O)N(COC(=O)OCC(C)C)C(=O)C2)CC1=O`, the Potency result in assay [7] was “inactive”. The compound was classed as inactive in assay [6] and in assay [8].

`CCC(NC(C)C)C(O)c1ccc(O)c(O)c1` (stereo not drawn): the Potency entry in assay [7] was “inactive”. Also, the result in assay [6] and in assay [8] was inactive.

Regarding `Cc1cc(O)c(C(C)C)cc1Cl`, in assay [7], the Potency result was “inactive”.

As to `C1CCc2nnnn2CC1`, in assay [7], the Potency entry is “inactive”. Besides, the compound was classed as inactive in assay [6] and in assay [8].

Take `Cc1c(N(C)CS(=O)(=O)O)c(=O)n(-c2ccccc2)n1C`: in assay [7], the Potency result is “inactive”.

Turning to `O=C1CCC(c2ccc(-n3ccnc3)cc2)=NN1`, in assay [7], the Potency was 1.46 µM (active). In addition, the call in assay [6] and in assay [8] was inactive.

Turning to `C[C@@H]1C(=O)NC2=Nc3cccc(Cl)c3CN21`, the Potency in assay [7] was 0.82 µM (active). Further, the compound was called inactive in assay [6] and in assay [8].

On to `CC(CCc1ccccc1)NCC(O)c1ccc(O)c(C(N)=O)c1` (stereo not drawn), for which, in assay [8], the outcome was inactive.

For the compound `C[C@H]1C[C@H]2[C@@H]3CCC4=CC(=O)C=C[C@]4(C)[C@@]3(Cl)[C@@H](O)C[C@]2(C)[C@@]1(O)C(=O)CO`, the Potency result in assay [7] is “inactive”.

Consider `C[C@]12CCC(=O)C=C1[C@@H]1C[C@@H]1[C@H]1[C@@H]3[C@@H]4C[C@@H]4[C@@]4(CCC(=O)O4)[C@@]3(C)CC[C@@H]12`, for which the Potency in assay [7] is 4.11 µM (active).

As for `Nc1cc(Cl)c(NC2=NCCN2)c(Cl)c1`, in assay [7], the Potency entry was “inactive”. In addition, the outcome in assay [6] and in assay [8] was inactive.

On to `C[C@]12CC[C@@H]3c4ccc(O)cc4CC[C@H]3[C@@H]1CC[C@@H]2O`, for which the Potency in assay [7] is 6.51 µM (active). For the same compound, in assay [8], the outcome was inactive.

As to `CN1C2CCC1CC(OC(=O)c1c[nH]c3ccccc13)C2` (stereo not drawn), the compound was classed as inactive in assay [6] and in assay [8].

Take `N[C@@H](Cc1cnc[nH]1)C(=O)O`: the Potency entry in assay [7] was “inactive”. Further, the outcome in assay [6] and in assay [8] was inactive.

As to `CCCn1c(=O)[nH]c(=O)c2[nH]cnc21`, the compound was called inactive in assay [6] and in assay [8].

On to `CC[C@H](C)C(=O)O[C@H]1CCC=C2C=C[C@H](C)[C@H](CC[C@@H]3C[C@@H](O)CC(=O)O3)[C@H]21`, for which the outcome in assay [6] and in assay [8] was inactive.

For `CCCC1O[C@@H]2C[C@H]3[C@@H]4CCC5=CC(=O)C=C[C@]5(C)[C@H]4[C@@H](O)C[C@]3(C)[C@]2(C(=O)CO)O1` (stereo partly drawn), the Potency result in assay [7] was “inactive”. The call in assay [6] and in assay [8] was inactive.

On to `CNCCC(Oc1ccccc1C)c1ccccc1` (stereo not drawn), for which the call in assay [6] and in assay [8] was inactive.

As for `Nc1ccc(/C=C/c2ccc(N)cc2S(=O)(=O)O)c(S(=O)(=O)O)c1`, the Potency entry in assay [7] is “inactive”.

Turning to `Cc1onc(-c2c(Cl)cccc2Cl)c1C(=O)N[C@@H]1C(=O)N2[C@@H]1SC(C)(C)[C@@H]2C(=O)O`, the Potency result in assay [7] was “inactive”.

Consider `N[C@H](CO)C(=O)O`, for which the Potency result in assay [7] is “inactive”. Moreover, the compound was classed as inactive in assay [6] and in assay [8].

For `CC(C)C[C@H]1C(=O)N2CCC[C@H]2[C@]2(O)O[C@](NC(=O)[C@@H]3C=C4c5cccc6[nH]c(Br)c(c56)C[C@H]4N(C)C3)(C(C)C)C(=O)N12`, the result in assay [8] was inactive.

For the compound `CC1(C)OC[C@@H](COC(=O)CCc2ccc(OC[C@@H](O)CNCCNC(=O)N3CCOCC3)cc2)O1`, in assay [7], the Potency entry was “inactive”.

As to `CC(=O)O[C@H]1C[C@@H]2CC[C@@H]3[C@H](CC[C@@]4(C)[C@H]3C[C@H]([N+]3(C)CCCCC3)[C@@H]4OC(C)=O)[C@@]2(C)C[C@@H]1[N+]1(C)CCCCC1`, in assay [7], the Potency result is “inactive”. Besides, the outcome in assay [6] and in assay [8] was inactive.

For the compound `C[N+]1(CCCCC[N+]2(C)CCCC2)CCCC1`, the Potency entry in assay [7] was “inactive”. Moreover, the compound was classed as inactive in assay [6] and in assay [8].

Take `CC(C)(C)CC(C)(C)c1ccc(OCCOCC[N+](C)(C)Cc2ccccc2)cc1`: the Potency entry in assay [7] is “inactive”.

For the compound `CCCCN1CCCC1C(=O)Nc1c(C)cc(C)cc1C` (stereo not drawn), in assay [7], the Potency result is “inactive”.

For `CC1(C)CCC(NC(=O)[C@@H](N)CCC(=O)O)CC1`, the Potency entry in assay [7] was “inactive”. In addition, the result in assay [8] was inactive.

In the case of `COc1cc(NS(C)(=O)=O)ccc1Nc1c2ccccc2nc2ccccc12`, the outcome in assay [8] was inactive.

For `COC(=O)[C@H]1[C@H]2C[C@H]3c4[nH]c5ccccc5c4CCN3C[C@H]2CC[C@@H]1O`, in assay [8], the outcome was inactive.

Take `Oc1ccc(O)cc1`: the Potency entry in assay [7] was “inactive”. In addition, the result in assay [8] was inactive.

The values are drawn from PubChem BioAssay (NCATS).
